For some of these results: Entries with a potency or affinity are not part of this list.

Parameters in all cases: scale not given: direction of the effect not stated beside the values
For test [1], the target named is Protein translocase subunit SecA (Escherichia coli (strain K12)) (UniProt P10408). In words: Assay to Identify E. coli SecA ATPase Inhibitors. Type of test: functional. Conditions: 30 µM.
Test [2] has as its target T1, Ubiquitin-activating enzyme e1, putative (Leishmania donovani (strain BPK282A1)) (UniProt E9BSI1).
T1 sequence (whole entry): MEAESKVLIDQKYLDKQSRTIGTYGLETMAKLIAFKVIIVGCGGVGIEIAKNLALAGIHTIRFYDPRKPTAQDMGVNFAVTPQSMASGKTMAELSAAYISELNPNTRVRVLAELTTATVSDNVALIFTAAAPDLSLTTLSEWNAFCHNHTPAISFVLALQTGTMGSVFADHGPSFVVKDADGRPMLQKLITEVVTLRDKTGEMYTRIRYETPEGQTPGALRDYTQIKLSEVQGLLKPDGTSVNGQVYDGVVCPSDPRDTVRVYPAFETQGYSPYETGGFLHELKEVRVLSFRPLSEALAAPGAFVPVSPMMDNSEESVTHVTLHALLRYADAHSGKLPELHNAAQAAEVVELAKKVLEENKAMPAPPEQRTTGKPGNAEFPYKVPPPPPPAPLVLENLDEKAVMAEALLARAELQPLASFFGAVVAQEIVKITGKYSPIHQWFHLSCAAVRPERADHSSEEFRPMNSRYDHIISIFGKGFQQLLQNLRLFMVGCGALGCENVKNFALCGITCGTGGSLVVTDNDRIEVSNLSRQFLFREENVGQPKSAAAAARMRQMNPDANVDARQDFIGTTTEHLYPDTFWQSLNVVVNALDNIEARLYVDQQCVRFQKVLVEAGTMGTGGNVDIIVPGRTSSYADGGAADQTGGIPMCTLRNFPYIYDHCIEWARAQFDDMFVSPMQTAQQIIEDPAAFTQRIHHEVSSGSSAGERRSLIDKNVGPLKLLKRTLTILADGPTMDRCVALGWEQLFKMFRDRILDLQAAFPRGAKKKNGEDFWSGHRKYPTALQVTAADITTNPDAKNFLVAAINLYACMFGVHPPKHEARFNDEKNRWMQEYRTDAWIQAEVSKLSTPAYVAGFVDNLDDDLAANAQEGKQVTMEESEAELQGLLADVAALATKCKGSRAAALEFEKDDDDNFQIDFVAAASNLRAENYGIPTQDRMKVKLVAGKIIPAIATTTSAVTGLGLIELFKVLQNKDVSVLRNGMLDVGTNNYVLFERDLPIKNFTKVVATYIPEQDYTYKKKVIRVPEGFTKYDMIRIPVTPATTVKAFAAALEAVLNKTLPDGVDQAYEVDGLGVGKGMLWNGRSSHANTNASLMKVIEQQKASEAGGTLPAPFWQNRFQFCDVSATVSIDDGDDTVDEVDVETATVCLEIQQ
In words: Leishmania donovani Ubiquitin Activating Enzyme (LdE1). Format: functional. Conditions: 30 µM.

Test [3] deals with AMP-activated protein kinase, AMPK (Homo sapiens) (UniProt P54646+O43741+P54619+Q9UGJ0+Q9Y478+Q13131+Q9UGI9). In words: AMP-dependent Kinase enzyme assay. An in vitro enzyme assay that detects ADP turnover that is directly proportional to AMPK activity. This uses naive AMPK that is activated during the assay with MK-8722. Type of test: functional. Conditions: 30 µM.
Test [4] addresses Sialic acid-binding Ig-like lectin 9 (Homo sapiens) (UniProt Q9Y336). In words: Hs-Siglec9 ALPHAscreen SOP 20170721. Conditions: 10 µM. (In Alpha technology, singlet oxygen from a donor bead excites a nearby acceptor bead.)
The subject of another test is Trypanosoma cruzi. In words: Trypanosoma cruzi phosphomannomutase and mannose-1-phosphate guanylyltransferase assay. Type of test: functional. Conditions: 10 µM.
Test [5] has as its target T2, Arginase-2, mitochondrial (Homo sapiens) (UniProt P78540).
T2 sequence (whole entry): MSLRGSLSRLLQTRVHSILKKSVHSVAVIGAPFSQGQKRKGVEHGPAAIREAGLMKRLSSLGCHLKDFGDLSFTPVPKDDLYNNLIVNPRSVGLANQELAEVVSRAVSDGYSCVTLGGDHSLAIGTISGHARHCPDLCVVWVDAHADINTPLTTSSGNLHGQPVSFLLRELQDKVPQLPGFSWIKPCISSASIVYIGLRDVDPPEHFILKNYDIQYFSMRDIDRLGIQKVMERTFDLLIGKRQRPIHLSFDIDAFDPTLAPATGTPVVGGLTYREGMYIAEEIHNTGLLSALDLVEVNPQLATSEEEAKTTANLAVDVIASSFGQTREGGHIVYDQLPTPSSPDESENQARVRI
In words: in vitro enzyme assay to detect the production of urea directly proportional to the activity of Arginase II. Note: in the data most compounds retested in dose-response had high values. Format: functional. Conditions: 33.3 µM.

The target of test [6] is T3, Proteasome subunit beta (Trypanosoma cruzi) (UniProt O96673).
T3 sequence (whole entry): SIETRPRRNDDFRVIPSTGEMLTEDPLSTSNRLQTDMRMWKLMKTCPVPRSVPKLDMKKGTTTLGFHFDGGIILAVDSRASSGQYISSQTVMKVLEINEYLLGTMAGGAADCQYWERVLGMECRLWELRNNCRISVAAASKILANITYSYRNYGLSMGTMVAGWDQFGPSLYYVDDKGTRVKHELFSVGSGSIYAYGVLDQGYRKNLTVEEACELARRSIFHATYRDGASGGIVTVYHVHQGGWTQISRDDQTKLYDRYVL
In words: Trypanosoma cruzi proteasome chymotrypsin-like activity (TcProtChymo) assay. Note: in the data most compounds retested in dose-response had high values. Type of test: functional. Conditions: 9.37 µM.

For another test, the species on record is Homo sapiens. In words: To identify inhibition of the IFN signalling (Jak-Stat) pathway via expression of an eGFP reporter gene under the control of an IFN-stimulated response element (ISRE) containing MxA promoter. Format: functional. Conditions: 30 µM. On the technique in general: Reporter assays use an easily measured gene product as a stand-in for the process of interest.

Test [7] addresses T4, Tyrosyl-tRNA synthetase, putative (Trypanosoma cruzi (strain CL Brener)) (UniProt Q4DSP6).
T4 sequence (whole entry): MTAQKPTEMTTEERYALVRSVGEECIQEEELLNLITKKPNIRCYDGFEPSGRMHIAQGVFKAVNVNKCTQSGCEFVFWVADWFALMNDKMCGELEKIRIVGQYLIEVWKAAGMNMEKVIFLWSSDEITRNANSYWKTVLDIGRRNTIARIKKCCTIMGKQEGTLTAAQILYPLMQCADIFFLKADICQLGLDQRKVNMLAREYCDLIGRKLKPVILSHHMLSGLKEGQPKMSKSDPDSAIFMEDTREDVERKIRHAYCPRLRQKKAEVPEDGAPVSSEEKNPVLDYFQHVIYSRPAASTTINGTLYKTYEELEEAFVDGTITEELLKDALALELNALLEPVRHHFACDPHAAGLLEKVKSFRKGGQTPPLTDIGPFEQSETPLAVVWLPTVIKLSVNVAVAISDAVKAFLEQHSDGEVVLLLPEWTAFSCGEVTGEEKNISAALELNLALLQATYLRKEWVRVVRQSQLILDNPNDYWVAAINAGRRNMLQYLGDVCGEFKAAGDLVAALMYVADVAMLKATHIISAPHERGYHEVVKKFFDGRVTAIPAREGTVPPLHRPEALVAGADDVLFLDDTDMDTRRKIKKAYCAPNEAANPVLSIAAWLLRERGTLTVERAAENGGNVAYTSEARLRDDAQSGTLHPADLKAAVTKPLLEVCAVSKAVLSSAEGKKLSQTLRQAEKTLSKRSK
In words: Trypanosoma cruzi tyrosyl tRNA synthetase (TcYRS) _High Tyrosine SOP. Note: in the data most compounds retested in dose-response had high values. Format: functional. Conditions: 30 µM.

Test [8] has as its target T4, Tyrosyl-tRNA synthetase, putative (Trypanosoma cruzi (strain CL Brener)). Briefly: Trypanosoma cruzi tyrosyl tRNA synthetase (TcYRS) SOP. Type of test: functional. Conditions: 30 µM.
Test [9] deals with Chromo domain-containing protein 1 (Saccharomyces cerevisiae (strain ATCC 204508 / S288c) (Baker's yeast)) (UniProt P32657). In words: ScCHD-1 Enzyme Inhibition Assay. Note: in the data most compounds retested in dose-response had high values. Format: functional. Conditions: 30 µM.
Chain of Chromo domain-containing protein 1 (Saccharomyces cerevisiae (strain ATCC 204508 / S288c) (Baker's yeast)) (P32657 whole entry, the tested form may be a part): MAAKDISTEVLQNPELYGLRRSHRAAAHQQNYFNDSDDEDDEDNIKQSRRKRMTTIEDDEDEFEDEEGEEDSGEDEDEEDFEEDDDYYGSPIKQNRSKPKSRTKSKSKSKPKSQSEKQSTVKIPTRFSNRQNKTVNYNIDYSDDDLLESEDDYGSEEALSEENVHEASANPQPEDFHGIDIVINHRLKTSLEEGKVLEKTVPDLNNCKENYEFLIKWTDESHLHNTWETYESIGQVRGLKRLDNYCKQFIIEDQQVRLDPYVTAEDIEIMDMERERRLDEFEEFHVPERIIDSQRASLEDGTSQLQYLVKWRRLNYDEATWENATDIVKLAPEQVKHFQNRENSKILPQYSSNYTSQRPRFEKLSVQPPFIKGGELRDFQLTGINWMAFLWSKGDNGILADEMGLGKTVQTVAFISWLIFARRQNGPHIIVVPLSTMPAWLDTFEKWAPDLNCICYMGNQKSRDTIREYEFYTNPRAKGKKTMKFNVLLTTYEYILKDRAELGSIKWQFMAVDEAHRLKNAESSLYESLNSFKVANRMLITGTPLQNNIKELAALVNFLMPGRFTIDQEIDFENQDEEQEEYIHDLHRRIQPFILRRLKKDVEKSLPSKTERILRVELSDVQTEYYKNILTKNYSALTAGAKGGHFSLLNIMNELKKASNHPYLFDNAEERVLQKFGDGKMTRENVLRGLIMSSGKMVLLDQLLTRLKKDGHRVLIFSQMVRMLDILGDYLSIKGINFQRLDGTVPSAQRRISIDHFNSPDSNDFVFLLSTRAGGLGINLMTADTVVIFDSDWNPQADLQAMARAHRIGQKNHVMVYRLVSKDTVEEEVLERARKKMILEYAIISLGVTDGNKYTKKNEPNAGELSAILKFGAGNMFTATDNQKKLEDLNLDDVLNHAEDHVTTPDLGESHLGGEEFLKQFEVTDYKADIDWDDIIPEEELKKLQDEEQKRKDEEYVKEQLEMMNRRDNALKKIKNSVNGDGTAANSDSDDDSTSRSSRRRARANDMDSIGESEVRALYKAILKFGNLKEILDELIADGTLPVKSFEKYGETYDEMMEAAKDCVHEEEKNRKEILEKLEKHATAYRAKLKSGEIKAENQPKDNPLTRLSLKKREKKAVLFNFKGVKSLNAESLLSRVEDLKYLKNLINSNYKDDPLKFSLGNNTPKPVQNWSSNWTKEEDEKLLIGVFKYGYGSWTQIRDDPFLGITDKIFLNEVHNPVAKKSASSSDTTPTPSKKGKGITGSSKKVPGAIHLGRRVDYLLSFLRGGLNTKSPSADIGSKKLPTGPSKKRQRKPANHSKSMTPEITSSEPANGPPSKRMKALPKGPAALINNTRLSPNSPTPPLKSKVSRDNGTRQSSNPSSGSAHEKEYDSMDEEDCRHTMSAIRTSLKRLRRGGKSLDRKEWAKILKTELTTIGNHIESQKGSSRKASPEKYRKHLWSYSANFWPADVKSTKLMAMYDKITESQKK

Chain of Protein translocase subunit SecA (Escherichia coli (strain K12)) (P10408 whole entry): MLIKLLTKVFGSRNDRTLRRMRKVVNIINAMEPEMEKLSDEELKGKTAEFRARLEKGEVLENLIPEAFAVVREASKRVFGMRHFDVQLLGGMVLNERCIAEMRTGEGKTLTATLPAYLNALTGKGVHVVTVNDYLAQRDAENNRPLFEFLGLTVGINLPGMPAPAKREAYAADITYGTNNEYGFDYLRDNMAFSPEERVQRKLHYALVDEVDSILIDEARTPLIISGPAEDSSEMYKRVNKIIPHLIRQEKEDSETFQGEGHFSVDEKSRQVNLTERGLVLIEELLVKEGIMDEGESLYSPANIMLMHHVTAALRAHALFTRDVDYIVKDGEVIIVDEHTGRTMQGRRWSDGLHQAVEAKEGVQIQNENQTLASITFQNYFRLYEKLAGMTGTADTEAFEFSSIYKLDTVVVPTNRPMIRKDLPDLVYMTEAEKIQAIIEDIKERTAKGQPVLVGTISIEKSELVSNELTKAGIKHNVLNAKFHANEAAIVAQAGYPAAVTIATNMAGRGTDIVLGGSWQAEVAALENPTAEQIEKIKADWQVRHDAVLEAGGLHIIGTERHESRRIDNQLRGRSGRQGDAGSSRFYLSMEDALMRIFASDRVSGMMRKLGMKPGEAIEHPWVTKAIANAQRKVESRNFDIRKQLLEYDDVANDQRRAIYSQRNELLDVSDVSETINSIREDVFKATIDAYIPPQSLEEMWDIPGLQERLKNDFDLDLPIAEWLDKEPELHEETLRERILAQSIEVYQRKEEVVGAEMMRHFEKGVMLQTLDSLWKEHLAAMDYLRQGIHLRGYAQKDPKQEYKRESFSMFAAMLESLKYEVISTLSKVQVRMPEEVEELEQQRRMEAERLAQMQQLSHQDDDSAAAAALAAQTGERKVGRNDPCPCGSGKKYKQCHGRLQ
Chain of Sialic acid-binding Ig-like lectin 9 (Homo sapiens) (Q9Y336 whole entry): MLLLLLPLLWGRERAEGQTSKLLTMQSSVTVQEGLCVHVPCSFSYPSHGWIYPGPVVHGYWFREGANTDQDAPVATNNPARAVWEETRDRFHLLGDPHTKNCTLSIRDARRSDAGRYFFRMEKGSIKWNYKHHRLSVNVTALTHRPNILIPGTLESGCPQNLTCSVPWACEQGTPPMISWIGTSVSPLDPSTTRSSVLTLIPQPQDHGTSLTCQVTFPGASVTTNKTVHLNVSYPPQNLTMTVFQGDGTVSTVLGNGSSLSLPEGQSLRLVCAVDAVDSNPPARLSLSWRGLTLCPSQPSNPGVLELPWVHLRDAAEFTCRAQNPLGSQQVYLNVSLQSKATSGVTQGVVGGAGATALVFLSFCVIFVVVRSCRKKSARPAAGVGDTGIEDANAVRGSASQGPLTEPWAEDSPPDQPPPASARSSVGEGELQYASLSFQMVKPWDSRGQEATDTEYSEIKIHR

With `CS(=O)(=O)NCc1cnc2n1CCN(Cc1ccsc1)CC2`, the Percent Effect in test [1] was 1.5%; in test [2], 21.9%; in [3], -6.69%; in [4] it was 5.11%; with Trypanosoma cruzi, -5.16%; in test [5], -18%. Moreover, the Percent Effect turned out to be 14.6% in test [6]; 18.3% in the test listed under Homo sapiens; 8.33% in test [7]; 3.7% in test [8]; 0.00549% in [9].
For `CS(=O)(=O)c1snnc1C1CCN(Cc2ccncc2)CC1`, the Percent Effect is -6.59% in [1]; 4.05% in test [2]; 2.28% in test [3]; -0.45% in test [4]; -3.75% in the test with Trypanosoma cruzi; -2.09% in test [5]. In addition, the Percent Effect in test [6] worked out at 9.83%; in the test listed under Homo sapiens, 23.2%; in test [7], 0%; in test [8] it was 1.3%; in test [9] it was 5.8%.
`Cc1nccn1C1CCCN(C(=O)c2ccc3c(c2)COC3)C1` (stereo unspecified): the Percent Effect in test [1] is -0.738%; in test [2], -2.7%; in test [3], -1%; in test [4], 7.4%; with Trypanosoma cruzi, 3.44%; in [5], 0.554%. Moreover, the Percent Effect was -5.39% in [6]; -3.77% in the test filed under Homo sapiens; 4.95% in test [7]; 13.4% in test [8]; -0.0787% in [9].
Take `CN(CCn1nc2ccccn2c1=O)CC(=O)NC1CC1`: the Percent Effect in test [1] is 0.259%; in test [2] it was -2.63%; in [3], 7.37%; in [4], -0.458%; with Trypanosoma cruzi, -2.63%; in test [5], 15.4%. Besides, the Percent Effect in test [6] is 10.4%; in the test filed under Homo sapiens, -11.8%; in test [7], 2.13%; in [8] it was 0%; in test [9], -5.38%.
As to `CC1CCN(c2ncc3c(n2)CN(c2ccccc2)C3=O)CC1`, the Percent Effect in test [1] was -5.32%; in test [2] it was 5.2%; in test [3] it was -0.285%; in test [4], 2.67%; in the test on Trypanosoma cruzi it was -5.8%; in test [5], -30.3%. Besides, the Percent Effect is -5.82% in test [6]; -2.62% in the test filed under Homo sapiens; 2.15% in test [7]; 11.1% in test [8]; 5.77% in [9].
Consider `Cc1cnn(CCNCc2ccc(F)cc2Cl)c1`, for which the Percent Effect in test [1] is -3.52%; in test [2], 8.11%; in test [3], -1.08%; in [4], 10.9%; in the test with Trypanosoma cruzi it was -1.02%; in test [5], 0.554%. Besides, the Percent Effect was 10.9% in test [6]; -9.92% in the test listed under Homo sapiens; 1.98% in test [7]; 13.4% in [8]; 1.6% in test [9].
On to `Cc1ccccc1CSc1nc(N)cc(N2CCOC(C(N)=O)C2)n1` (stereo unspecified), for which the Percent Effect was -5.78% in test [1]; 2.7% in test [2]; -2.45% in [3]; -7.55% in test [4]; -4.4% in the test on Trypanosoma cruzi; 0.248% in test [5]. In addition, the Percent Effect in [6] is 10%; in the test listed under Homo sapiens, 22.4%; in test [7], 6.45%; in test [8], 11.1%; in test [9] it was -1.13%.
For `Cc1nc(N2CCCCC2)ncc1C(=O)N1CC(C)(C)[C@@](C)(O)C1`, the Percent Effect was -4.9% in [1]; 0% in test [2]; -4.56% in [3]; 7.93% in [4]; -2.05% with Trypanosoma cruzi; 4.22% in [5]. In addition, the Percent Effect in test [6] was -6.09%; in the test filed under Homo sapiens, 7.42%; in [7], 8.6%; in test [8] it was 6.17%; in [9] it was -1.76%.
Regarding `CS(=O)(=O)NCCNC(=O)C1(c2cccc(Cl)c2)CC1`, the Percent Effect is -0.857% in [1]; 9.72% in test [2]; -4.76% in test [3]; 1.31% in test [4]; 1.07% with Trypanosoma cruzi; 20.8% in test [5]. For the same compound, the Percent Effect is 10.9% in test [6]; -17.9% in the test filed under Homo sapiens; 3.16% in [7]; 7.69% in test [8]; -4.91% in [9].
With `CN(C)C(=O)COCc1cncc2c1CCN(Cc1nccn1C)C2`, the Percent Effect in test [1] is -2.93%; in test [2], 7.79%; in test [3], 3.61%; in test [4], 17.4%; with Trypanosoma cruzi, 7.18%; in test [5], -106%. Also, the Percent Effect in test [6] was 3%; in the test filed under Homo sapiens, 20.9%; in test [7] it was 6.45%; in [8] it was 13.6%; in test [9] it was 0.222%.
For the compound `CC(C)N(C)CCCNC(=O)c1cnc(-c2ccccc2)nc1`, the Percent Effect in [1] is -6.93%; in [2], 21.6%; in test [3], 1.03%; in test [4] it was 23.6%; with Trypanosoma cruzi, 6.75%; in test [5] it was 7.2%. In addition, the Percent Effect in test [6] was 8.67%; in the test filed under Homo sapiens it was -4.42%; in test [7], 4.3%; in test [8] it was 18.5%; in test [9] it was -10.6%.

These data come from ChEMBL document CHEMBL3988442, “University of Dundee, Small-Polar-MMV Screening Library” (2021).
